ssDAF-12 act – S. stercoralis DAF-12 nuclear receptor activators, primary screen, cell-based, luminescence, HEK293, GRIP1 co-expression, lit1-tk-luc. activation, % at 6.8 µM. 370,000 compounds, 1% hits. HEK293 ssDAF-12/GRIP1 lit1-tk-luc reporter; % of 3 µM dafachronic acid response;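 active = activation above the mean over all tested compounds plus 3 SD, cut at about 0.9% in these data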;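 note: 0% = DMSO-only wells and 100% = 3 µM delta7-dafachronic acid wells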
hcDAF12 agonist – H. contortus DAF-12 nuclear receptor activators, primary screen, cell-based, luminescence, HEK293, lit1-tk-luc reporter; 370,000 compounds, 1.4% hits; AID 652067, 2013; activation, % at 6.8 µM; HEK293 hcDAF-12 lit1-tk-luc reporter; 0% DMSO, 100% Δ7-dafachronic acid;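 active = activation above the mean of all tested compounds plus 3 SD, cut at about 5.5% in these data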;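 note: 100% = response to 3 µM Δ7-dafachronic acid high control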
hgDAF-12 ag – H. glycines DAF-12 receptor agonists, primary screen, cell-based, luminescence, HEK293, GAL4 fusion, UAS-luciferase; HEK293 GAL4-hgDAF12 UAS-luciferase reporter, agonist luminescence; normalized to butyrate control; activation, % at 6.8 µM; 370,000 compounds, 1.8% hits; AID 687014, 2013;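 active = activation above a cutoff set at the mean of all screened compounds plus 3 SD, cut at about 10% in these data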;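 note: 0% = DMSO wells and 100% = sodium butyrate wells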
DAX1 inh-1 – DAX1 (NR0B1) inhibitors on StAR promoter, primary screen, cell-based, luminescence, SF-1 (NR5A1), full-length DAX-1; HEK293T StAR-luciferase reporter, SF-1/DAX-1 repression relief; 370,000 compounds, 1.1% hits; inhibition, % at 6.8 µM;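 active = inhibition above the mean over all tested compounds plus 3 SD, cut at about 3.6% in these data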;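 note: 0% = DAX-1 cells with DMSO and 100% = cells lacking DAX-1 with DMSO; higher inhibition means more luminescence from relief of DAX-1 repression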
SMARCA2 act – SMARCA2 (BRM) function activators, primary screen, cell-based, luminescence, high throughput; MG213 cells, MMTV-luciferase reporter, dexamethasone, overnight; activation, % at 9.1 µM; 370,000 compounds, 1% hits; AID 652017, 2013; in the data active = activation above about 7.8%;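 note: 0% = vehicle wells and 100% = reference activator wells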
DAX1 inh-2 – DAX1 (NR0B1) inhibitors, primary screen, cell-based, HEK293, Gal4-DAX1, luciferase luminescence; inhibition, % at 6.75 µM; 340,000 compounds, 0.99% hits; HEK293 Gal4-DAX1 luciferase reporter; Nuclear receptor subfamily 0 group B member 1 (Homo sapiens), P51843;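 active = inhibition above the mean over all tested compounds plus 3 SD, cut at about 4.2% in these data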;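 note: 0% = DAX1-transfected cells with DMSO and 100% = empty-vector control cells with DMSO; inhibition shows as a rise in luminescence from relieved DAX1 repression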
Target sequence (P51843 207-470 limits assumed): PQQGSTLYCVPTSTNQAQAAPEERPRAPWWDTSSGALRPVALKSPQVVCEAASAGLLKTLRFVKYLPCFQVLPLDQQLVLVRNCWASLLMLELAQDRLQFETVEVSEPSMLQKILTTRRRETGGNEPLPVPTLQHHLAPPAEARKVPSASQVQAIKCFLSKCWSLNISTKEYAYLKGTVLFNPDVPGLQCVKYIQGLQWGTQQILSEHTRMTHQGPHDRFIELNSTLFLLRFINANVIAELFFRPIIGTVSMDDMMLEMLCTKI
* hit, by the source's call; . = no result given. A selection: hits, their analogues and other compounds. The true share with any hit is near 4.8%.

SMILES	ssDAF-12 act	hcDAF12 agonist	hgDAF-12 ag	DAX1 inh-1	SMARCA2 act	DAX1 inh-2
COC(=O)c1c(NC(=O)C2CCCCC2C(=O)O)sc2c1CCCCC2 (stereo unspecified)	0	3	3	2	4	4.9*
Cc1ccc(NC(=O)CSc2nnc(-c3ccccc3F)n2-c2ccccc2)c(C)c1	-2	-3	-4	0	-7	.
Cc1ccc2c(c1)/C(=C/c1ccco1)C(=O)N2	-2	0	0	-1	3	5.1*
CCN(CC)c1ccc(C(=S)NCc2ccccc2)cc1	-1	-2	-2	0	-3	7.3*
O=C1c2ccccc2/C(=C\c2ccc(O[C@@H]3CCCCO3)cc2)N1c1ccccc1	-1	2	11*	1	3	.
COc1cc(C(=O)OCC(=O)N2CCCCC2C)ccc1OCc1c(C)noc1C (stereo unspecified)	-1	-2	7	0	-2	4.7*
O/N=C/c1cc(Br)cc(Br)c1OCc1ccccc1	-2	-2	-4	0	0	-1
COc1ccc(CNC(=O)C2CCNCC2)cc1	-1	-1	1	0	-2	1
O=C(CNC(=O)c1ccc(Br)cc1)c1ccccc1	0	4	13*	3	4	1
Cc1ccc(NC(=O)OC2CC3CC2[C@H]2CCCCN2[C@H]3Cc2ccccc2)cc1 (stereo partly specified)	-1	0	2	0	-2	.
COc1ccc(N2C(=O)[C@H]3[C@@H](C2=O)C2c4ccccc4C=NN2[C@H]3C(=O)C(C)(C)C)cc1 (stereo partly specified)	-2	-1	0	0	-3	5.6*
C/C(Cc1ccccc1)=N\NC(=O)c1ccc(F)cc1	1	1	4	0	1	0
N#C/C(=C\c1ccc2c(c1)OCO2)C(N)=S	0	0	-2	0	2	.
CC(C)(C)NC(=O)C1Cc2ccccc2CN1 (stereo unspecified)	-1	0	0	1	-1	7.3*
O=C(N[C@@H]1C[C@@H]2O[C@@H](CO)CC[C@@H]2O[C@@H]1CCc1ccc(-c2ccccc2)cc1)c1cnccn1	-1	0	9	-2	-2	.
N/C(=N\N=C\c1ccc(Br)o1)c1nonc1N	0	3	13*	1	7	6.1*
Cc1ccc(N2C(=O)c3ccccc3C2Nc2ccccc2F)nc1 (stereo unspecified)	-1	-1	13*	0	1	0
O=C(Oc1ccc2ccccc2c1Br)N1CCCCCC1	-1	6.5*	0	3	2	-2
O=C(N/N=C/c1ccc[nH]1)c1ccc([N+](=O)[O-])cc1	0	3	3	0	7.9*	1
CC(C)N1CCCCC(NC(=O)c2cccc(F)c2)C1=O (stereo unspecified)	-2	0	2	0	-4	.
C[C@@H]1C[C@H]2O[C@@H]2/C=C\C=C\C(=O)Cc2cc(O)cc(O)c2C(=O)O1	-2	-4	-5	-5	-7	.
O=C1OC(Cc2ccccn2)C(O)=C1C1=NCCCN1 (stereo unspecified)	0	0	3	1	-2	-1
COc1ccc(CNC(=O)c2noc3c2CCCCC3)cc1	-1	2	8	1	2	1
CC(C)[C@H](N)C(=O)N1CCC[C@@H]1C(=O)N1CCC2CCN(S(=O)(=O)c3ccccc3)CC21 (stereo partly specified)	-1	0	2	0	2	.
CN(C)S(=O)(=O)c1ccc(C(=O)OCCCN=C2NS(=O)(=O)c3ccccc32)cc1	-1	-2	1	-1	-1	4.4*
SMILES	ssDAF-12 act	hcDAF12 agonist	hgDAF-12 ag	DAX1 inh-1	SMARCA2 act	DAX1 inh-2
COc1ccc(-c2nc3ccc(C)cn3c2NCc2ccc3c(c2)OCO3)cc1	-1	0	10	0	5	2
COc1ccc2nc(C)cc(SCC(NC(C)=O)C(=O)OC(C)C)c2c1 (stereo unspecified)	-1	-1	0	0	2	4.6*
O=C(O)Cn1c(SCc2ccccc2)nc2ccccc21	-1	-1	-1	0	-3	1
Cc1ccc(S(=O)(=O)N2C[C@H]3C(=O)C[C@@H]4C(=O)N(c5ccccc5)C(=O)[C@@H]4[C@@H]3C[C@H]2c2cccs2)cc1	-1	1	1	0	2	.
Cc1ccccc1NC(=O)c1ccc(OCC(=O)Nc2ccccc2F)cc1	-2	-2	-1	-1	-2	0
CCC(=O)OCCCN1C(=O)CCC12CCC(C)CC2 (stereo unspecified)	-1	-1	-3	1	-3	.
O=C(CSc1nc2ccccc2[nH]1)c1ccc2c(c1)OCO2	-1	-1	5	0	2	6.0*
COc1ccc(/C=N/NC(=O)CSCC(=O)Nc2ccccc2)cc1	0	4	-1	0	1	5.0*
COc1ccc(C(=O)CC(=O)c2ccccc2O)cc1	0	5	11*	2	0	2
COC(=O)[C@]12C[C@H](CC(=O)N3CCOCC3)C(=O)N(Cc3cccc4ccccc34)C1=C[C@H](C(C)C)O[C@@H]2C1CC1	-2	-1	-1	0	-7	.
Cc1cc(C)n(Cc2ccccc2)c(=O)c1S(=O)(=O)c1ccccc1	-1	0	1	0	0	1
O=C(Nc1cccc2ccccc12)ON=C1CCCCC1	1.0*	2	-1	0	1	.
NC(=Nc1ccc(Br)cc1)c1ccccc1	-1	2	3	1	1	2
O=C(Cc1cccs1)NCc1cccs1	.	.	.	.	.	3
CCN(CC)CCOC(=O)c1ccc(NC(=O)CCCN2C(=O)/C(=C\c3cccs3)SC2=S)cc1	0	-1	-3	6.8*	0	1
COc1ccc(/C=C/C(=O)Oc2ccc(/C=N/NC(=O)c3ccccc3)cc2)cc1OC	0	0	6	0	-2	4.2*

Screening results as filed in PubChem BioAssay.
